TDP1 block = blocks human tyrosyl-DNA phosphodiesterase 1; recombinant TDP1, AlphaScreen DNA substrate cleavage; Potency, µM (highest dose often 130 µM), for the others: at the top dose activity change, negative = inhibition, actives largely listed as inhibitors; actives 0.28% (n = 350,000); note: nearly all actives have a fitted effect of over 40% in size
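AlphaScreen read-out: signal falls as enzyme removes the 3' tyrosine-FITC from a 5'-biotinylated DNA oligo (15 nM, 5 min, RT). Enzyme was E. coli-made recombinant Tdp1 at 1 nM, exposed to compound for 15 min beforehand; beads 10 ug/ml, 10 min.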
APEX1 inh = APE1 (human) endonuclease inhibition; P27695; recombinant APE1, TAMRA/BHQ-2 abasic DNA cleavage fluorescence; Potency, µM (titrated, usually from 65.8 µM), without a hit: at the highest dose activity change, negative = inhibition, usual class: inhibitors; actives 0.35% (n = 350,000); AID 2517;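 note: plate controls were vehicle for no effect and reference inhibitor for full effect; nearly all actives have a fitted effect of over 55% in size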
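Incision of a quenched TAMRA/BHQ-2 THF abasic-site duplex (50 nM) by 0.75 nM APE1, after 15 min compound preincubation, measured as fluorescence increase over three 60 s reads. Values normalized to buffer, DMSO and NSC13755 control wells.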
JMJD2E inh = JMJD2E (human) inhibition; JMJD2E catalytic domain, FDH-coupled NADH fluorescence (FDH is formaldehyde dehydrogenase); Potency, µM (top dose mostly 57.1 µM), without a hit: top-dose activity change, negative = inhibition, hits mostly inhibitors; actives 1.6% (n = 230,000); AID 2147; active = well fitted inhibition curve with a large enough effect, not every such curve was filed as active; inconclusive = small, poorly fitted or top-dose-only effect, or another doubt; inactive = no such curve, though single readings can be large or run the other way;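 note: 0% = wells with enzyme and -100% = buffer wells without enzyme; nearly all actives have a fitted effect of over 50% in size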
BLM helicase inh = inhibitors of human Bloom syndrome helicase BLM; P54132; recombinant BLM DNA unwinding, fluorescence dequenching; Potency, µM (doses to about 56.1 µM), without a hit: at the top dose activity change, negative = inhibition, usual class: inhibitors; actives 0.2% (n = 350,000);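 note: plate controls were vehicle for no effect and no enzyme for full effect; nearly all actives have a fitted effect of over 35% in size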
RECQ1 inh = inhibitors of human RECQ1 DNA helicase | RECQ1 DNA unwinding, red fluorescence kinetic read | Potency, µM (doses to about 57.3 µM), for inactives: at the highest dose activity, negative = inhibition, most hits filed as inhibitors | actives 0.54% (n = 240,000) | AID 2549;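 note: plate controls were vehicle for no effect and no enzyme for full effect; nearly all actives have a fitted effect of over 30% in size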
Target sequence (P46063 whole entry, looked up): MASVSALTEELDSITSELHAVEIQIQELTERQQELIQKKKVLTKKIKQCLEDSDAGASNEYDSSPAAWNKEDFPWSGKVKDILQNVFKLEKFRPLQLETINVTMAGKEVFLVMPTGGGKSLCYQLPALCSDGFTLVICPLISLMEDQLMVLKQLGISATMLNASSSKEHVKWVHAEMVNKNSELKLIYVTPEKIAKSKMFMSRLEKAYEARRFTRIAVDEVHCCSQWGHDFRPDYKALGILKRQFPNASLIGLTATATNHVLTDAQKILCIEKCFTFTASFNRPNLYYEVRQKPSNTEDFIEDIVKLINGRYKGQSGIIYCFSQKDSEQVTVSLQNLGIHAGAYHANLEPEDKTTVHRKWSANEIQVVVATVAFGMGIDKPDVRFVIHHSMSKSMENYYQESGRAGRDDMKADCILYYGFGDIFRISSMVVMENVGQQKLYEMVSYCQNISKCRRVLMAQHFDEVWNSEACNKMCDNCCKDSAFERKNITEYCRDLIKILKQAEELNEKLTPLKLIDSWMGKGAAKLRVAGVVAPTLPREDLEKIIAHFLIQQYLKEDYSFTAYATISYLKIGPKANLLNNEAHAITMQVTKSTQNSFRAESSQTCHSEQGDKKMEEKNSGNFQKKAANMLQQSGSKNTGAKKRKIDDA
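RECQ1T1 50 nM; forked duplex (20 bp + 30-nt ss tails) 200 nM, ATP 2 mM final; pH 8.0, 2 mM MgCl2, 2.5 ug/ml poly(dI-dC); 15 min compound preincubation; discontinuous kinetic read over 2 h at RT.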
L3MBTL1 block = blocks human L3MBTL1. actives 0.66% (n = 230,000). Q9Y468. AlphaScreen L3MBTL1–H3K9me1 peptide binding. Potency, µM (highest dose often 57.1 µM), without a hit: at the highest dose activity, negative = inhibition, actives largely listed as inhibitors; note: nearly all actives have a fitted effect of over 60% in size
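Displacement of a biotinylated histone H3(1-15) peptide monomethylated at Lys9 (75 nM) from L3MBTL1 (50 nM) was measured by AlphaScreen after a 30 min room-temperature compound incubation; cefsulodin titration served as intraplate control.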
The depositor's hits bear a star; i = inactive; ? = inconclusive; . = no result shown; ! = a repeat was not active; [ ] = dose if it differs, or a comment. The sample as a whole holds a higher share of hits than the screen did. Unless noted, calls come from the whole dose curve; as a rule, active = well fitted curve in the direction sought with a large enough effect; inconclusive = small, poorly fitted or top-dose-only effect, or another doubt; inactive = no such curve, though single readings can be large; an effect the other way counts as inactive or inconclusive. Unless noted, % is set by controls: 0 for no effect and ±100 for the full control effect; potency is the fitted concentration of half-maximal effect.

SMILES	TDP1 block	APEX1 inh	JMJD2E inh	BLM helicase inh	RECQ1 inh	L3MBTL1 block
Cc1onc(-c2ccccc2)c1C(=O)NC1C(=O)N2C(C(=O)O)C(C)(C)S[C@@H]12 (stereo not given in full)	-7%[56.1 µM]	-1%	-4%	3%	19%	.
COc1cccc(C(=O)NCC(c2ccc(N(C)C)cc2)N2CCCC2)c1OC (stereo not given)	4%	.	.	1%	.	.
Cc1cc(N)ccc1S(C)(=O)=O	-2%	4%	0%	-3%	3%	4.5µM*
COc1ncc2nc(-c3cccs3)c(=O)n(CCc3ccccc3)c2n1	.	4%	.	-2%	-12%	.
O=C(Cc1cc2ccccc2o1)NCc1ccc(F)cc1	.	13%	.	-2%	.	.
CC(C)(C)n1ncc2c(=O)n(Cc3ccc(-c4ccccc4C#N)cc3)cnc21	.	12%	.	.	.	.
S=c1[nH]nc(-c2ccncc2)n1/N=C/C=C/c1ccco1	.	?	-11%	?	-9%	18µM*
CCCc1c(C)[nH]c2ccc(C(=O)O)cc2c1=S	?	22µM*	?	-10%	14µM*	.
COc1ccc(C2c3c(ncn(CCc4ccccc4)c3=N)Oc3ccc4ccccc4c32)cc1OC (stereo not given)	4%	.	.	.	.	.
C[C@@H](c1ccccc1)N1C(=O)[C@H]2[C@H]3[C@H](O)[C@H](O)C/C(=N/NC(=O)OCc4ccccc4)[C@H]3CC[C@@H]2C1=O	9%[21 µM]	8%[12.4 µM]	.	1%[12.4 µM]	i[11.5 µM]	.
CC(=O)Sc1nc(-c2ccccc2)[nH]c1S(=O)(=O)c1ccc(C)cc1	7%	-1%	10µM*	-1%	6%	-1%
COc1ccc2[nH]c3c(=O)n(Cc4ccc(C(=O)NCC5CCCO5)cc4)c(=S)[nH]c3c2c1 (stereo not given)	?	-2%	?	-20%	20µM*	-2%
Cc1ccc(/C=C/C2=Cc3c(sc(NC(=O)CSc4n[nH]c(N)n4)c3C#N)C(C)(C)C2)o1	-2%	-7%	-9%	?	20µM*	?
Oc1cc2c(cc1O)[C@H](c1ccccc1)CNCC2	22%[56.1 µM]	-4%	14µM*	1%	i	.
NC(=O)c1c(N)sc2c1CCCC2	-10%	-7%	?	-12%	13%	0%
CCC(=O)Nc1nc2ccc3nc(C)sc3c2s1	5%	0%	2%	3%	-1%	-2%
Cc1cccc(NC(=O)CN2C(=O)N/C(=C/c3cc(C)n(-c4cccnc4)c3C)C2=O)c1	6%	0%	18µM*	-11%	-1%	.
COc1ccc(NC(=O)CC2C(=O)Nc3ccccc3N2CC(=O)N2CCCC2)cc1 (stereo not given)	0%	31%	.	.	.	2%
CCOc1ccc(NC(=O)CC2C(=O)N(c3ccc(C)cc3)C(=O)N2Cc2ccc(OC)cc2)cc1 (stereo not given)	-4%	.	.	-7%	.	.
COc1ccc(CNc2nc(-c3ccc4c(c3)OCO4)nc3ccccc23)c(OC)c1	.	-1%	.	-9%	-13%	.
Cc1ccccc1OCCN1CCCC1	79µM*	5%	.	0%	.	.
NC(=S)N/N=C/c1c(O)ccc2ccccc12	10%	12%	7.1µM*	-3%	-10%	.
c1cc2c3c(cccc3c1)NC1(CCCCC1)N2	4%	0%	3.2µM*	-12%	7%	.
CCOc1cc(-c2ccc3c(c2)OCO3)cc(=[O+]CC)c2c(C)oc(C)c12	1%	.	.	.	.	.
COc1ccc(OC)c(-c2nc3cc4ccccc4cc3nc2-c2ccccc2)c1	-3%	-6%	-2%	-11%	3.2µM*	31%
SMILES	TDP1 block	APEX1 inh	JMJD2E inh	BLM helicase inh	RECQ1 inh	L3MBTL1 block
O=C(CSc1ccsc1[N+](=O)[O-])Nc1cc(F)ccc1F	-8%	1%	7%	?	-4%	40µM*
COc1cc([N+](=O)[O-])cc(/C=N/NC(=O)C(C)Nc2cccc(C)c2)c1O (stereo not given)	1%	8%	3.2µM*	-3%	-7%	3%
C=Cc1ccc(S(=O)(=O)O)cc1	.	14µM*	.	-4%	-17%	.
CCNc1nc(NCC)nc(C(=O)NN)n1	5%	3%	27%	6%	-4%	4µM*
O=C(CSc1nc2ccccc2o1)N/N=C/c1ccccc1	-1%	1%	10%	-3%	0%	6%
Cc1ccc(Nc2cc(C)nc(-n3nc(C)cc3C)n2)cc1	8%	.	.	-2%	.	.
Cc1cccc(Nc2nc(N)c([N+](=O)[O-])c(N3CCCC(C)C3)n2)c1 (stereo not given)	5%	-8%	3%	-16%	-8%	32µM*
COc1cc(N=c2ssnc2Cl)cc(OC)c1OC	6%	0%	18µM*	0%	-4%	6%
O=C1CCCCC2CCCCN12 (stereo not given)	5%[234 µM]	-2%[120 µM]	.	-7%[120 µM]	-2%[126 µM]	.
O=[N+]([O-])c1cc(Cc2ccccc2)cc(C=Nc2ccc(N3CCOCC3)cc2)c1O	11%	-6%	16µM*	-6%	-7%	-13%
Cc1ccccc1-c1nc(N2CCOCC2)c2ccccc2n1	.	8.9µM*	.	-13%	-11%	.
COc1ccc2cc3cc(C(=O)NCc4ccc(C)cc4)oc3nc2c1	2%	.	.	-2%	.	.
CC(/C=C/c1ccco1)=N\NC(=O)c1cc(C)[nH]n1	2%	-6%	?	-24%	32µM*	?
Nc1nc2ccccc2nc1N	6%	-4%	3.2µM*	-3%	-7%	5%
Cc1cccc(C(=O)NNC(=O)c2ccc(F)cc2)c1	0%	0%	3%	3%	7%	4%
c1ccc(Nc2c3c(nc4ccccc24)CCC3)cc1	3%	0%	0%	-5%	-2%	4%[11.4 µM]
COc1ccccc1CNC(=O)c1cc(Sc2cccc(Cl)c2)nc2ccccc12	3%	.	.	-5%	.	.
COc1ccccc1N1CCN(C(CNC(=O)C(=O)NCCCN(C)C)c2cccnc2)CC1 (stereo not given)	4%	.	.	2%	.	.
O=c1[nH][nH]c(=S)n1-c1ccccc1C(F)(F)F	5%	29%	6.3µM*	-5%	0%	5%
O=[N+]([O-])c1ccccc1-c1ccc(C(=S)N2CCCC2)o1	6%	-9%	25µM*	-18%	10%	?
COc1ccccc1-c1cc(NCc2cnc(C)cn2)ncn1	.	3%	.	-3%	-10%	.
Cn1ccc2cc3c(cc21)CCN3C(=O)Nc1cccnc1	15%	?	35µM*!	-22%	i	-3%
O=C(CNCC1CCCCC1)Nc1ccc(N2CCCCC2)cc1	5%	15%	28µM*	-2%	10%	?

High-throughput results from PubChem BioAssay.
